Screens as filed in PubChem BioAssay.
Sampled rows, rich in hits. Any-hit rate of the full collection: about 14%.
Giardia FBPA inh: blocks Giardia fructose-bisphosphate aldolase activity; purified Giardia FBPA; Potency, µM (doses to about 59.6 µM), for the others: at the highest dose activity, negative = inhibition, actives largely listed as inhibitors; actives 0.71% (n = 290,000); AID 2451; note: potency is the fitted concentration of half-maximal effect; nearly all actives have a fitted effect of over 55% in size
Target sequence (A8B2U2 whole entry, looked up): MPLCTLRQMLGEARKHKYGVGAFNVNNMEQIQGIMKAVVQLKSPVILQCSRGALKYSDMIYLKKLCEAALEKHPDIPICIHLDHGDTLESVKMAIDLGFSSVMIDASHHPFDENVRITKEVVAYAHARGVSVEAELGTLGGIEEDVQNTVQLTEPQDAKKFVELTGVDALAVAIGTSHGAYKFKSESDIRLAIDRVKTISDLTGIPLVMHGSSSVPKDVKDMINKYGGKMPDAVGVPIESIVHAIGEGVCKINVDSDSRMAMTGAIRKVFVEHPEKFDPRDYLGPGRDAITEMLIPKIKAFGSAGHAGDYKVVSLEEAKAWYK
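Giardia FBPA (40 nM reagent) was preincubated 10 min at RT with compound (up to 57.5 uM final), then substrate plus GAPDH/TPI/NAD/arsenate coupling system with diaphorase/resazurin was added; resorufin fluorescence (525/598 nm) was read after 20 min.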
Pf growth 96h: inhibits malaria parasite growth, 96 h; P. falciparum luciferase reporter growth, 96 h; actives 6.9% (n = 320,000); Potency, µM (top dose mostly 28.7 µM), without a hit: at the top dose activity change, negative = inhibition, actives largely listed as inhibitors; note: potency is the fitted concentration of half-maximal effect
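Two parasite generations (96 h, 37 C, 5% CO2) of compound exposure in infected erythrocytes (0.05% parasitemia, 2% hematocrit). Luciferase-reporter P. falciparum; decreased luminescence indicates inhibited growth, aimed at apicoplast-acting delayed death.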
Pf growth 48h: inhibits P. falciparum growth in the first generation, 48 h | P. falciparum luciferase growth in erythrocytes, 48 h | Potency, µM (titrated, usually from 28.7 µM), inactives show at the top dose activity change, negative = inhibition, hits mostly inhibitors | actives 5.9% (n = 310,000) | AID 504832; note: potency is the fitted concentration of half-maximal effect
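Here the parasites carry a stable luciferase gene and grow inside erythrocytes in Albumax-based RPMI medium with compound for one erythrocytic cycle. Activity is scored as loss of luminescent signal.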
Sm TGR inh: inhibitors of Schistosoma mansoni thioredoxin glutathione reductase; Q962Y6; purified TGR, DTNB reduction, TNB absorbance 405 nm; Potency, µM (series often up to 114 µM), without a hit: top-dose activity change, negative = inhibition, most hits filed as inhibitors; actives 3% (n = 360,000); AID 485364; note: potency is the fitted concentration of half-maximal effect; nearly all actives have a fitted effect of over 60% in size
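Kinetic colorimetric format: TGR-catalysed, NADPH-driven DTNB reduction monitored via TNB absorbance. Enzyme dispensed at 20 nM; compound exposure 15 min at room temperature before reaction start.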
HCMV inh: inhibitors of human cytomegalovirus; HFF cells, HCMV-luciferase reporter, 72 h; active compounds read low; activity change, negative = inhibition, % at 57.5 µM; actives 4.5% (n = 410,000); in the data active = activity change below about -60%; inconclusive = no clear call, values can overlap the other calls; inactive = above about -39%
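Two compound doses tested in HFFs infected with HCMV-luciferase, MOI 1 PFU/cell, 72 h at 37C. Lysate luminescence read with OneGlo; data normalized against buffer-only and 10uM Salinomycin inhibitor controls.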
* marks the source's active call; other numbers are inactive results; ? = inconclusive; . = no result given; [ ] = remark or other dose. Unless noted, calls come from the whole dose curve; as a rule, active = well fitted curve in the direction sought with a large enough effect; inconclusive = small, poorly fitted or top-dose-only effect, or another doubt; inactive = no such curve, though single readings can be large; an effect the other way counts as inactive or inconclusive. % is set by controls: 0 for no effect and ±100 for the full control effect.

SMILES | Giardia FBPA inh | Pf growth 96h | Pf growth 48h | Sm TGR inh | HCMV inh
COc1cccc(C(=O)N(c2ccc(C)cc2)C2C=CS(=O)(=O)C2)c1 (stereo not drawn) | 7% | ? | -1% | 4% | -101*
CO[C@H]1/C=C/O[C@@]2(C)Oc3c(C)c(O)c4c(O)c(c(C=NN5CCN(C)CC5)c(O)c4c3C2=O)NC(=O)/C(C)=C\C=C\[C@H](C)[C@H](O)[C@@H](C)[C@@H](O)[C@@H](C)[C@H](OC(C)=O)[C@@H]1C | . | ? | 1.2µM* | -4% | 3
O=C(CSc1nnc(-c2cccnc2)n1Cc1ccccc1)NCc1ccco1 | -4% | 87% | -10% | 13µM* | -28
Cc1sc2nc(CN3CCOCC3)nc(NS(=O)(=O)c3cc(Cl)ccc3Cl)c2c1C | . | ? | ? | -10% | -106*
O=c1[nH]c2ccccc2cc1CN(CC1CCCO1)S(=O)(=O)c1ccc(Cl)cc1 (stereo not drawn) | 1% | 13% | 15% | -11% | ?
c1ccc2c(c1)OC(CCCN1CCCCC1)c1ccccc1S2 (stereo not drawn) | 0% | 10µM* | 13µM* | -13% | -29
Cc1c(NS(=O)(=O)c2cccc([N+](=O)[O-])c2)c(=O)n(-c2ccccc2)n1C | -1% | -3% | 26% | 28µM* | ?
CC(=O)N1CCc2cc(CNC(=O)Cc3ccc(F)cc3)ccc21 | . | . | . | -15% | 86
COc1ccc(NC(=O)c2cccnc2)c(OC)c1 | 1% | 15µM* | . | 3%[11.4 µM] | -21
CCCN(c1ccccc1C(=O)O)S(=O)(=O)c1ccc2c(c1)n(C)c(=O)n2C | -23% | 0.83µM* | -17% | 7% | 15
CC1=C(C(=O)Nc2ccccn2)C(c2ccc(Cl)cc2Cl)NC(=S)N1 (stereo not drawn) | 0% | 47% | ? | 2% | ?
CC1=C(C(=O)OC2CCCCC2)C(c2ccc(O)cc2)NC(=O)N1 (stereo not drawn) | 4% | 0% | 2% | 8% | 4
O=C(Cc1ccccc1)N1CCN(c2ccc([N+](=O)[O-])cc2)CC1 | 3% | 17% | -9% | 0% | -64*
Cc1ccc(N2C(=O)NC(=O)/C(=C\C=C\c3ccco3)C2=O)cc1C | -8% | 9% | 11% | 25µM* | -102*
COc1ccc(NC(=S)Nc2cccnc2)c(OC)c1 | -6% | 15µM* | 14% | ? | -34
CN(CC(=O)Nc1ccccc1Cl)C(=O)c1ccc(N2C(=O)CCC2=O)cc1 | . | 12% | ? | 0% | -13
COc1ccc(C(=O)NCc2ccc3c(c2)cc(C)n3C)cc1 | 3% | -10% | -16% | 13% | -14
COc1ccc(/C=C2\SC(=S)N(CCC(=O)N3CCCCC3)C2=O)cc1 | 0% | 40% | 11% | -16% | -20
COc1ccc(NC(=O)c2cccc(Oc3ccc([N+](=O)[O-])cc3Cl)c2)cc1 | -7% | 359% | -8% | 0% | -87*
O=C(Nc1ccc(F)cc1)C1CC(=O)n2c(nc3ccccc32)N1 (stereo not drawn) | -6% | 0% | ? | -12% | 21
COc1cc(C2c3cc4c(cc3C(O)[C@H]3COC(=O)C23)OCO4)cc(OC)c1OC (stereo partly drawn) | 0% | . | . | . | .
Cc1nccn1-c1c([N+](=O)[O-])c(=O)n(C)c2ccccc12 | -8% | -22% | -24% | -16% | 22
COc1cccc(CN(Cc2ccco2)S(=O)(=O)c2ccc(S(=O)(=O)NCc3ccccc3)cc2)c1OC | 1% | 12% | 13µM* | -3% | -13
O=C(CC(C(=O)O)P(=O)(c1ccccc1)c1ccccc1)c1ccc(Br)cc1 (stereo not drawn) | 8% | 8% | 27% | 28µM* | 77
Cc1cccnc1NC(=O)CCCc1c[nH]c2ccccc12 | . | ? | 105% | -1% | 15
SMILES | Giardia FBPA inh | Pf growth 96h | Pf growth 48h | Sm TGR inh | HCMV inh
O=C(CCc1ccccc1)Nc1cc(C(=O)O)cc(C(=O)O)c1 | 3% | 1.5µM* | 24% | 12% | 17
COc1ccc(CNC(=O)CCS(=O)(=O)c2ccc3nc(C)sc3c2)cc1 | . | . | . | . | 33
CCOc1ccc(C2CC(=O)n3nc(-c4ccc(C)cc4)nc3S2)cc1 (stereo not drawn) | . | . | . | 7% | -3
COc1ccc(Cl)cc1NC(=O)CN(C)C(=O)c1ccc(N2CCCCCC2)c([N+](=O)[O-])c1 | . | ? | ? | 2% | -38
COc1ccc(CC(N)C(=O)NC2C(CO)OC(n3cnc4c(N(C)C)ncnc43)C2O)cc1 (stereo not drawn) | -2% | 0.34µM* | 0.38µM* | . | .
COCCCNC(=O)CN(c1cc(OC)ccc1OC)S(=O)(=O)c1ccccc1 | 1% | 4% | ? | 3% | -5
Cc1ccc(C(CC(=O)NCCCN(C)C)c2ccc(OC(C)C)cc2)cc1 (stereo not drawn) | 5% | -1% | ? | 6% | -14
Cc1cc(C(=O)NC(Cc2c[nH]c3ccccc23)C(=O)O)c(C)o1 (stereo not drawn) | 3% | ? | -2% | -8% | 36
CCOC(=O)c1cnc(N2CCN(c3ccc(C)cc3C)CC2)c2ccccc12 | . | . | . | 25% | -8
COc1cc(C)ccc1OCCOCCOc1ccccc1Br | 2% | 2.6µM* | -1% | 8% | 4
COc1ccc(OC)c(NC(=O)/C=C/c2ccc(S(=O)(=O)N3CCOCC3)cc2)c1 | . | 2.9µM* | 12µM* | -1% | -13
CC(C)NCc1cc(Br)ccc1OCc1ccccc1 | -4% | 8%[5.75 µM] | -5% | 7% | -8
c1ccc(CN2CCN(c3nc4ccccc4c4ccccc34)CC2)cc1 | 0% | . | . | 6% | ?
CC1=C(Nc2ccc(C(=O)O)cc2)C(=O)c2ccccc2C1=O | ? | 26% | 52% | 22µM* | 76
Cc1nn(-c2ccc(Cl)cc2)c2[nH]c(=O)c(CNCc3ccc4c(c3)OCO4)cc12 | 21% | 121% | 0.37µM* | 3% | 60
O=C1c2ccccc2-c2nc3ccccc3nc21 | -15% | . | ? | -2% | 122
O=C(NCc1ccccc1)c1cc(-c2ccncc2)nc2ccccc12 | 5% | ? | ? | 0% | 32
CCc1nn2c(=O)cc(COC(=O)c3ccc(NC(=O)COc4ccccc4C)cc3)nc2s1 | . | . | . | 1% | -16
CCOC(=O)[C@@H](N)CS | . | -5% | -13% | . | .
COC(C(C)/C=C/CC(=O)OCCCc1ccccc1)C1CCCCC1 (stereo not drawn) | 1%[12.9 µM] | . | . | . | .
Oc1cc(NCc2ccc(Cl)cc2)cc2cccnc12 | . | ? | 3.3µM* | -13% | -39
CC(=O)Nc1ccc(-c2nnc3n(Cc4ccc(C)cc4)c(=O)c4ccccc4n23)cc1 | . | . | . | 0% | 8
CC(C)c1ccc(Nc2nc(CC(=O)O)cs2)cc1 | -4% | 52% | 273% | 4% | 78
